Assays:
Assay in all cases: DAPPL (digital affinity profiling via proximity ligation, sequencing); 10 mM Tris-HCl pH 7.5, 50 mM NaCl, 1 mM DTT, 4% glycerol, room temperature, 30 min; GST-TFs on glutathione beads, 16-mer random dsDNA library, 0.1% formaldehyde crosslink after washing; high values mean tight binding
FEV = molecular target: T1, FEV (Homo sapiens, UniProt Q99581 1-238); conditions: protein: recombinant; tags: N-terminal GST; dsDNA, one strand shown
T1 sequence: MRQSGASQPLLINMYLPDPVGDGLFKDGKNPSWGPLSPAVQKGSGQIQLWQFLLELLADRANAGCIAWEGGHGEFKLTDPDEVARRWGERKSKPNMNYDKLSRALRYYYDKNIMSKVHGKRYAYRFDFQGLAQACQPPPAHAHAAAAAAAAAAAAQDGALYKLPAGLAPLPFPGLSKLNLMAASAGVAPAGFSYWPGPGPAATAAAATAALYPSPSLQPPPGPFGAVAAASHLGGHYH
Summary of the method: (§1)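 Human transcription factors were made in yeast as GST fusions, captured on glutathione beads and barcoded with DNA. With a tag-only sample included, the pool was incubated with 200 nmole of a random double-stranded 16-mer DNA library in Tris/NaCl/DTT/glycerol buffer at room temperature for 30 min, then crosslinked with 0.1% formaldehyde after washing, ligated by proximity, amplified and sequenced. For binding signal, each hexamer's read frequency for a factor is divided by its frequency for the tag-only sample.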

ETV5 = ETV5 (Homo sapiens, UniProt P41161 1-510); conditions: protein: recombinant; tags: N-terminal GST; dsDNA, one strand shown
ETV5, sequence (P41161 whole entry): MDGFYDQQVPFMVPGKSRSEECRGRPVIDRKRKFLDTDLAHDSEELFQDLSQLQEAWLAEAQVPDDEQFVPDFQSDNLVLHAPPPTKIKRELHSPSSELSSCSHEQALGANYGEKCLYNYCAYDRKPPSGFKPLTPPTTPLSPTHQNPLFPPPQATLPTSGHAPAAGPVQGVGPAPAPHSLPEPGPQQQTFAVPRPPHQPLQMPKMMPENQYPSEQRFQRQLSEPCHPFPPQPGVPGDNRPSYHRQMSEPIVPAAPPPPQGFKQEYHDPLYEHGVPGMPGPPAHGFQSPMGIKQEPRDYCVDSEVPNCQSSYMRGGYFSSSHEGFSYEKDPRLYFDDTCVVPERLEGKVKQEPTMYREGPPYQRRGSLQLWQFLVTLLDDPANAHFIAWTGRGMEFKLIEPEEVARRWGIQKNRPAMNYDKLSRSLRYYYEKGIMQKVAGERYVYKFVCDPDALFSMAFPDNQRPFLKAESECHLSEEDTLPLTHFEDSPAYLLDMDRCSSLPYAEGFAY
Summary of the method: as §1

HSF1 = HSF1 (Homo sapiens, UniProt Q00613 1-529); conditions: protein: recombinant; tags: N-terminal GST; chain copies: 3; dsDNA, one strand shown
HSF1, sequence (Q00613 whole entry): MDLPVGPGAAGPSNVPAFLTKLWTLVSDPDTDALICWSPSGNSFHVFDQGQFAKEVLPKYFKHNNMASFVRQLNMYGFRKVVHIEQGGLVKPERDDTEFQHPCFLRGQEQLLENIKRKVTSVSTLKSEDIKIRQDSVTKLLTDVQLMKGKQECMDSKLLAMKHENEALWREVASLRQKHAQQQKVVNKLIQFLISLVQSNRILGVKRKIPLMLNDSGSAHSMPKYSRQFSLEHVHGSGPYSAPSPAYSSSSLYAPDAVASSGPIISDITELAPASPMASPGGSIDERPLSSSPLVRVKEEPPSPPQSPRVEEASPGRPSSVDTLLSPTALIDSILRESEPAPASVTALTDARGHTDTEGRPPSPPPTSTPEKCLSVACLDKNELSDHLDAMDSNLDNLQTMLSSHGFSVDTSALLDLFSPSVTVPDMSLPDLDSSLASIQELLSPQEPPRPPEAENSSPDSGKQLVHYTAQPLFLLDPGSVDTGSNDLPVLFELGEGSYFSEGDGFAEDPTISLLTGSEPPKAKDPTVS
Summary of the method: as §1

SPIC = molecular target: T2, SPIC (Homo sapiens, UniProt Q8N5J4 1-248); conditions: protein: recombinant; tags: N-terminal GST; dsDNA, one strand shown
T2 sequence: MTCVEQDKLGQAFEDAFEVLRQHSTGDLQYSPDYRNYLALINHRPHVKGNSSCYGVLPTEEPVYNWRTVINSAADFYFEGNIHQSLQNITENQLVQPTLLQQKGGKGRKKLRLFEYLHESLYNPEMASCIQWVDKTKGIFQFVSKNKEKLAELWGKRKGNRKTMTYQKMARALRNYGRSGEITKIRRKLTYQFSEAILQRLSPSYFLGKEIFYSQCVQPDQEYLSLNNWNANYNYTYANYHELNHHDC
Summary of the method: as §1

ELF4 = ELF4 (Homo sapiens, UniProt Q99607 1-663); conditions: protein: recombinant; tags: N-terminal GST; dsDNA, one strand shown
ELF4, sequence (Q99607 whole entry): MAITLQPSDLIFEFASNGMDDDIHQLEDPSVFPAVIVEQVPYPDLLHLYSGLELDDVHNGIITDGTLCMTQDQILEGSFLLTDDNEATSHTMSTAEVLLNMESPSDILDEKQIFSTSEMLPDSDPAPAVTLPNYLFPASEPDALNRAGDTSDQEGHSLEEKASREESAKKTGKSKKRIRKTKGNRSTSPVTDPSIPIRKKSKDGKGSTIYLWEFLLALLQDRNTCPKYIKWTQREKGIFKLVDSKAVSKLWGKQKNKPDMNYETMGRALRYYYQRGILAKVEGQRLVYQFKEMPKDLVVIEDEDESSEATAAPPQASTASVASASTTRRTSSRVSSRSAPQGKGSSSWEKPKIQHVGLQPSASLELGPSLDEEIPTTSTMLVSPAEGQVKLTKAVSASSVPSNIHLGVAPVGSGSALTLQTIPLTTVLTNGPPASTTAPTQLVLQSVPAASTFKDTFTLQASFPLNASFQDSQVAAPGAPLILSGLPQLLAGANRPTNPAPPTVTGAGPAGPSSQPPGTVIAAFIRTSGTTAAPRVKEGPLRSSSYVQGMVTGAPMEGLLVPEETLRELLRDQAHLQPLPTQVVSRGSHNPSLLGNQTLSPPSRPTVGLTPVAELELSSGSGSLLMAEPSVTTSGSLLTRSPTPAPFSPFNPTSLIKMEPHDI
Summary of the method: as §1

ELK4 = molecular target: T3, ELK4 (Homo sapiens, UniProt P28324-2 1-405); conditions: protein: recombinant; tags: N-terminal GST; dsDNA, one strand shown
T3 sequence: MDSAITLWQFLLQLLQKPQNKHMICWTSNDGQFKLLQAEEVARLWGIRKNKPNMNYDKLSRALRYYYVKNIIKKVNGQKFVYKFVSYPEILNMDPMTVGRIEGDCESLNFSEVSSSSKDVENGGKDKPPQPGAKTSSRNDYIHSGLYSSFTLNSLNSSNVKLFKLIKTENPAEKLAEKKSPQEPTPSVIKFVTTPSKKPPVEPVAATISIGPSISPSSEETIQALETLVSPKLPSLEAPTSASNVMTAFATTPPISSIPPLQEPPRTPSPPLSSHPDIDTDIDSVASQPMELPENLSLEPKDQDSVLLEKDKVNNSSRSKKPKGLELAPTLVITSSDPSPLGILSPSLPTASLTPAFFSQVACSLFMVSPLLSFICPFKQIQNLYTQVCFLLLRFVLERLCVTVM
Summary of the method: as §1

ETV2 = molecular target: T4, ETV2 (Homo sapiens, UniProt O00321 1-342); conditions: protein: recombinant; tags: N-terminal GST; dsDNA, one strand shown
T4 sequence: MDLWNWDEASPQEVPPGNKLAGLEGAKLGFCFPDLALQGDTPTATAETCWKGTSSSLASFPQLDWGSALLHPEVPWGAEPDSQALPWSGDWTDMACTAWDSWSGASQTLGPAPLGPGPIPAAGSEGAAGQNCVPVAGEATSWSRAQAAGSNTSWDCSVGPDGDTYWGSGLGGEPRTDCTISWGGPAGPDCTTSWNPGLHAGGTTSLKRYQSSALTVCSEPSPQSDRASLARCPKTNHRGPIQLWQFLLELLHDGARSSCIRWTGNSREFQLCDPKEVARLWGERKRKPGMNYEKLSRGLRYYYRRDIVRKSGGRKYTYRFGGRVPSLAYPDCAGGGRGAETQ
Summary of the method: as §1

ELF3 = molecular target: T5, ELF3 (Homo sapiens, UniProt P78545 1-371); conditions: protein: recombinant; tags: N-terminal GST; dsDNA, one strand shown
T5 sequence: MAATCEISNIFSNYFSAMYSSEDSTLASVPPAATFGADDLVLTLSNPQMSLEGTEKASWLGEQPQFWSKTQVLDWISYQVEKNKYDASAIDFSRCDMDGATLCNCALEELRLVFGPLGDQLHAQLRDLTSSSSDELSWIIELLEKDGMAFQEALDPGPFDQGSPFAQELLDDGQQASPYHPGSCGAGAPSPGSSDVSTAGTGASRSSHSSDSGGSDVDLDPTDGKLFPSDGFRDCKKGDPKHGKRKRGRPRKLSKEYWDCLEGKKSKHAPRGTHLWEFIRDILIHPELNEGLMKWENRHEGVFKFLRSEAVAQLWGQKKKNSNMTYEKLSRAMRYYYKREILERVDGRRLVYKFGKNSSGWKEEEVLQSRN
Summary of the method: as §1

CRX = CRX (Homo sapiens, UniProt O43186 1-299); conditions: protein: recombinant; tags: N-terminal GST; dsDNA, one strand shown
CRX, sequence (O43186 whole entry): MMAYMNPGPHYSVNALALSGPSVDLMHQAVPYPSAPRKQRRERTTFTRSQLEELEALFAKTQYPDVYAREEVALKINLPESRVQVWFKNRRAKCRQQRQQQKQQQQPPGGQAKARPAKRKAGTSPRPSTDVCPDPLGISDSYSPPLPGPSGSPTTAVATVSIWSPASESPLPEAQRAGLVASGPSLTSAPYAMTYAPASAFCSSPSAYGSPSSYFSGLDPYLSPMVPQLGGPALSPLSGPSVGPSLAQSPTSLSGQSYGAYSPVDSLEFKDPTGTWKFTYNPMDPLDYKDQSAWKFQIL
Summary of the method: as §1

ETV1 = ETV1 (Homo sapiens, UniProt P50549 1-477); conditions: protein: recombinant; tags: N-terminal GST; dsDNA, one strand shown
ETV1, sequence (P50549 whole entry): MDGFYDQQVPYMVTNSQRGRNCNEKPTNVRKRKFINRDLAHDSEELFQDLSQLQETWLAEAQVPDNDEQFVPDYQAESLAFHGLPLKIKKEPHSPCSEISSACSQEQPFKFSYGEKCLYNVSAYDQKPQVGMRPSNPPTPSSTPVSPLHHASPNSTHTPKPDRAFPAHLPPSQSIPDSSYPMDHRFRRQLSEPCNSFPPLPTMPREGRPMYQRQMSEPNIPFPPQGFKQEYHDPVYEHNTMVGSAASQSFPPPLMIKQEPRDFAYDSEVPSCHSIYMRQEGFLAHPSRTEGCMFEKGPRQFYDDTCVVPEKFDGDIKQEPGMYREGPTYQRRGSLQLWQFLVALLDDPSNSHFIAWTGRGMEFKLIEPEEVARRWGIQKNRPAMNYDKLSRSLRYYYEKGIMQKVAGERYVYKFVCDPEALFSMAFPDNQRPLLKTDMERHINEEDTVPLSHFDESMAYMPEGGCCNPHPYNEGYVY
Summary of the method: as §1

ERF = molecular target: T6, ERF (Homo sapiens, UniProt P50548 1-548); conditions: protein: recombinant; tags: N-terminal GST; dsDNA, one strand shown
T6 sequence: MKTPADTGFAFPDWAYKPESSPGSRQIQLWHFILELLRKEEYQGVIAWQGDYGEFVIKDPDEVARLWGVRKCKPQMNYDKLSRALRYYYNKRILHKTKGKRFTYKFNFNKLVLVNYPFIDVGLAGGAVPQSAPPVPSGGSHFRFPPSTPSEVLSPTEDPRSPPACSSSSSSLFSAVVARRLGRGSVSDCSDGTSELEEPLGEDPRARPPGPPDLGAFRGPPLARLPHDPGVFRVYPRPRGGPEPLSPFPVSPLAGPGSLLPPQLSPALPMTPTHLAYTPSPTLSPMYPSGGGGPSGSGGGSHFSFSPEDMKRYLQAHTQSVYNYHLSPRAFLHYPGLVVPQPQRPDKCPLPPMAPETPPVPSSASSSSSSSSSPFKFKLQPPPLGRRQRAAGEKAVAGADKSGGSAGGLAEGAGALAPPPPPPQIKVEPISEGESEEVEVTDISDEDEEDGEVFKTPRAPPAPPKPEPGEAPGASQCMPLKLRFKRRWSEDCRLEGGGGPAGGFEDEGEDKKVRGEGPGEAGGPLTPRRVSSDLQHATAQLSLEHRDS
Summary of the method: as §1

ETV3L = molecular target: T7, ETV3L (Homo sapiens, UniProt Q6ZN32 1-361); conditions: protein: recombinant; tags: N-terminal GST; dsDNA, one strand shown
T7 sequence: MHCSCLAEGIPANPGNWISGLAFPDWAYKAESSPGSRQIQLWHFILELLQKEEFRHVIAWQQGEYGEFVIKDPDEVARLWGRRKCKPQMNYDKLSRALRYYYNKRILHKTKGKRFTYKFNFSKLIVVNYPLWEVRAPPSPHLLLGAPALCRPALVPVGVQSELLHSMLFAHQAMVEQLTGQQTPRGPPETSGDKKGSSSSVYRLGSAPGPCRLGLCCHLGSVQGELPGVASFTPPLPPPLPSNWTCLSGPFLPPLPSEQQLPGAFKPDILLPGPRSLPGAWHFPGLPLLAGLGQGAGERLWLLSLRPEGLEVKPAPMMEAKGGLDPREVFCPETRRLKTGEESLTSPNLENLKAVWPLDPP
Summary of the method: as §1

ETS2 = molecular target: T8, ETS2 (Homo sapiens, UniProt P15036 1-469); conditions: protein: recombinant; tags: N-terminal GST; dsDNA, one strand shown
T8 sequence: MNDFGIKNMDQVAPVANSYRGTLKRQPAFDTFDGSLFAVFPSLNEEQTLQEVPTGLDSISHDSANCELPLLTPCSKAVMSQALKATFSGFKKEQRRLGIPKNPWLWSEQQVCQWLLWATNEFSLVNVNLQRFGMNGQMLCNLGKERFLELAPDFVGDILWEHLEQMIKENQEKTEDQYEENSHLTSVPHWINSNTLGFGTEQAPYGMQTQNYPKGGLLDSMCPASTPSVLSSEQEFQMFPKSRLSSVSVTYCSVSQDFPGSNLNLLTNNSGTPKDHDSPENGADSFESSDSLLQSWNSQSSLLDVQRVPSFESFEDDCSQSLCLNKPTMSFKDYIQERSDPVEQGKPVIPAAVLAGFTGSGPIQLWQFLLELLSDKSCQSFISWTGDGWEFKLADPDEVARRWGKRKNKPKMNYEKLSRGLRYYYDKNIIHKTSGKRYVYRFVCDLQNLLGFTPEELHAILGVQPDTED
Summary of the method: as §1

SPDEF = molecular target: T9, SPDEF (Homo sapiens, UniProt O95238 1-335); conditions: protein: recombinant; tags: N-terminal GST; dsDNA, one strand shown
T9 sequence: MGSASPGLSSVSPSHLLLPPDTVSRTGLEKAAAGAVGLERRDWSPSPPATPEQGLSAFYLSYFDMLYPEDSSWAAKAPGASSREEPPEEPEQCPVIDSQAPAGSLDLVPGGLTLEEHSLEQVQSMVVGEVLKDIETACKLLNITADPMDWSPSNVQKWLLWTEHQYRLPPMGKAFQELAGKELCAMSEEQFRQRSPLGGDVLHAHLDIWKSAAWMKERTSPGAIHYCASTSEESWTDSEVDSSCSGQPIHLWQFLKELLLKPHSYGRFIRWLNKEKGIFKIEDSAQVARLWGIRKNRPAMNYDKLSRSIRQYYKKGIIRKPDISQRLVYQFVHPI
Summary of the method: as §1

ETV7 = molecular target: T10, ETV7 (Homo sapiens, UniProt Q9Y603 1-341); conditions: protein: recombinant; tags: N-terminal GST; dsDNA, one strand shown
T10 sequence: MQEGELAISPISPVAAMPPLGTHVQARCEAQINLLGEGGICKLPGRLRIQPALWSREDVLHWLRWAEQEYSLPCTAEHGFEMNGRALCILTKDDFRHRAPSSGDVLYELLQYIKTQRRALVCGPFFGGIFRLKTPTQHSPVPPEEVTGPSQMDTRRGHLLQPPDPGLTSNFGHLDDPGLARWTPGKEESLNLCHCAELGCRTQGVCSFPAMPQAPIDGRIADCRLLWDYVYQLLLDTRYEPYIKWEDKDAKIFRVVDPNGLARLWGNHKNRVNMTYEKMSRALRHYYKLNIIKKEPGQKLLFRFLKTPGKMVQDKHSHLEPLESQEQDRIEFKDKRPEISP
Summary of the method: as §1

ELF5 = molecular target: T11, ELF5 (Homo sapiens, UniProt Q9UKW6-2 1-255); conditions: protein: recombinant; tags: N-terminal GST; dsDNA, one strand shown
T11 sequence: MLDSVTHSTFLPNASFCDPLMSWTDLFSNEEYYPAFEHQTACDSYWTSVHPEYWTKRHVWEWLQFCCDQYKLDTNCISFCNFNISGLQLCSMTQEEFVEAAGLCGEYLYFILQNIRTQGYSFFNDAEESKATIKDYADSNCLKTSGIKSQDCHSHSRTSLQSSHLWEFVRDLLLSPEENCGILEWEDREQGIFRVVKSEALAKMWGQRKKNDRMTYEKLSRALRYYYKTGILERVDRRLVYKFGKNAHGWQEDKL
Summary of the method: as §1

ETV3 = molecular target: T12, ETV3 (Homo sapiens, UniProt P41162-2 1-143); conditions: protein: recombinant; tags: N-terminal GST; dsDNA, one strand shown
T12 sequence: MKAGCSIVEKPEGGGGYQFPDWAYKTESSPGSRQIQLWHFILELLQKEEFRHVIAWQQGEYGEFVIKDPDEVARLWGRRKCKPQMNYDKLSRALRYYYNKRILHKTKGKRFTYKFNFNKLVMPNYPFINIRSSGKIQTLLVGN
Summary of the method: as §1

ETV6 = ETV6 (Homo sapiens, UniProt P41212 1-452); conditions: protein: recombinant; tags: N-terminal GST; dsDNA, one strand shown
ETV6, sequence (P41212 whole entry): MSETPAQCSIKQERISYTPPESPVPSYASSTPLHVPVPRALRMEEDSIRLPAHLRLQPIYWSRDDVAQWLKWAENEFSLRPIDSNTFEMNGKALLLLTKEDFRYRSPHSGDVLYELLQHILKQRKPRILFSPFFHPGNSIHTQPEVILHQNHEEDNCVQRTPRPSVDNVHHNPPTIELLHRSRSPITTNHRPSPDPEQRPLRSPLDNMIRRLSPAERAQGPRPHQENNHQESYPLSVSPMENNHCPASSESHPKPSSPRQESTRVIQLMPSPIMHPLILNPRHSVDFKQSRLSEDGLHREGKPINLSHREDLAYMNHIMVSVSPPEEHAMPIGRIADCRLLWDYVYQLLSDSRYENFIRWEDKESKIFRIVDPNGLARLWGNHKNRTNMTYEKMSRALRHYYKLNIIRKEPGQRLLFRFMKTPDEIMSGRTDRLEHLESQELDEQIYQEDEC
Summary of the method: as §1

## CCGGCT
FEV
  binding signal: 1.8 fold enrichment (6-mer frequency, TF over GST control)
ETV5
  binding signal: 1.89 fold enrichment (6-mer frequency, TF over GST control)
HSF1
  binding signal: 1.3 fold enrichment (6-mer frequency, TF over GST control)
SPIC
  binding signal: 1.46 fold enrichment (6-mer frequency, TF over GST control)
ELF4
  binding signal: 1.68 fold enrichment (6-mer frequency, TF over GST control)
ELK4
  binding signal: 1.53 fold enrichment (6-mer frequency, TF over GST control)
ETV2
  binding signal: 1.84 fold enrichment (6-mer frequency, TF over GST control)
ELF3
  binding signal: 1.8 fold enrichment (6-mer frequency, TF over GST control)
CRX
  binding signal: 1.6 fold enrichment (6-mer frequency, TF over GST control)
ETV1
  binding signal: 1.81 fold enrichment (6-mer frequency, TF over GST control)
ERF
  binding signal: 1.59 fold enrichment (6-mer frequency, TF over GST control)
ETV3L
  binding signal: 1.69 fold enrichment (6-mer frequency, TF over GST control)
ETS2
  binding signal: 1.71 fold enrichment (6-mer frequency, TF over GST control)
SPDEF
  binding signal: 2.32 fold enrichment (6-mer frequency, TF over GST control)
ETV7
  binding signal: 1.74 fold enrichment (6-mer frequency, TF over GST control)
ELF5
  binding signal: 1.92 fold enrichment (6-mer frequency, TF over GST control)
ETV3
  binding signal: 1.7 fold enrichment (6-mer frequency, TF over GST control)
ETV6
  binding signal: 1.77 fold enrichment (6-mer frequency, TF over GST control)

From publication PMC7862700, “An all-to-all approach to the identification of sequence-specific readers for epigenetic DNA modifications on cytosine”
